# Inconclusive results are not listed. Entries that show only a call come without a potency. Activity calls are given as the source filed them. The call rests on the fitted dose curve; in most records, active means well fitted activation curve with a large enough effect in the signal ratio; inconclusive means small, poorly fitted or top-dose-only effect, or effect the other way, or a change in a side signal; inactive means flat fitted curve, though single readings scatter; the % refers to the signal ratio.
# Assay: qHTS assay to identify small molecules that stimulate interleukin-8 (IL-8) secretion (AID 651758)
# Settings: HTRF ratio (665/615); series mostly up to 92.2 µM
# Text: National Center for Advancing Translational Sciences [NCATS]
# NIH Chemical Genomics Center [NCGC]
# National Institutes of Environmental Health Sciences [NIEHS]
# National Toxicology Program [NTP]
# Interleukin-8 is a 8 kDa chemokine produced by macrophages and other cells like epithelial cells that is often associated with inflammation. Interleukin-8 secretion is a key parameter in localized inflammation. There is a growing concern for some of environmental chemicals which may contribute the increasing the incidence of inflammation. A homogeneous IL-8 assay using Time Resolved fluorescence (HTRF) technology based on Time Resolved Fluorescent Resonance Energy Transfer (TR-FRET) allows to measure IL-8 secreted from the cells in a 1536-well plate format.
# THP-1 cells were dispensed at 2000 cells/5ul/well in 1536-well white solid plates. After addition of 23 nl of compound, positive controls and DMSO only, the assay plates were incubated at 37 C for 16 hrs, followed by addition of 5 uL of mixture of cryptate labeled and XL665 labeled anti-IL-8 antibodies. After the assay plates were incubated at room temperature for 1-3 hrs, the plates were measured by an EnVision plate reader.
# Potency means the concentration at half of the fitted maximal effect.
row,Compound,Potency
1,Oc1c(I)cc(Cl)c2cccnc12,inactive
2,O=c1ccc2ccccc2o1,inactive
3,O=C1OC(c2ccc(O)cc2)(c2ccc(O)cc2)c2ccccc21,inactive
4,COC1=CC(=O)C[C@@H](C)[C@]12Oc1c(Cl)c(OC)cc(OC)c1C2=O,inactive
5,O=C(O)CCCCC(=O)O,inactive
6,CC(O)C(=O)O (stereo not given),inactive
7,Oc1ccc(O)cc1,66.8 µM (active)
8,Nc1ccc(C(=O)O)cc1,inactive
9,Oc1ccc(Cl)cc1Sc1cc(Cl)ccc1O,inactive
10,CN(C)/N=N/c1nc[nH]c1C(N)=O,75 µM (active)

# From PubChem BioAssay (NCATS)
